The source made the active and inactive calls.

A short description of assay [1]: small molecules captured by biotinylated probe aFSTL3 – biochemical, small-molecule microarray, fluorescence 635/667, stem cell growth factor project, primary screen (AID 1064).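 Further: measures binding of the biotinylated anti-FSTL3 antibody to printed compounds.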 The following applies: higher = more signal.
The nature of assay [2]: binders from COS7 lysate, DM2A8 probe, primary screen, torsin A project, cell lysate, small-molecule microarray, fluorescence 635/667 (AID 1065). The conditions noted are these: higher = more signal, COS7 lysate expressing mutant human TOR1A.
A short description of assay [3]: small molecules captured by biotinylated probe aFGF2 – biochemical, small-molecule microarray, fluorescence 635/667, stem cell growth factor project, primary screen (AID 1067).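 Further: measures binding of biotinylated aFGF2 protein to printed compounds on slides; z-score merges feature fluorescence and signal-to-noise across triplicate slides.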 The following applies: higher = more signal.
Assay [4] is described as follows: small molecules captured by biotinylated probe aFGF10 – biochemical, small-molecule microarray, fluorescence 635/667, stem cell growth factor project, primary screen (AID 1071).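 Further: score merges 667 nm spot intensity and signal to noise from triplicate slides.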 The conditions noted are these: higher = more signal.
Assay [5] concerns the target Neurogenic locus notch homolog protein 2 (Homo sapiens) (UniProt Q04721). As to the kind of experiment: small molecules binding Notch2 protein – biochemical, small-molecule microarray, 635 nm fluorescence, stem cell growth factors, primary screen (AID 1073). The conditions noted are these: higher = more signal.
For assay [6], the target named is Pro-neuregulin-1, membrane-bound isoform (Homo sapiens) (UniProt Q02297). Kind of assay: small molecules binding neuregulin-1 protein – biochemical, small-molecule microarray, fluorescence 635/667, psychiatric disease protein project, primary screen (AID 1075).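 Further: score combines 667 nm spot fluorescence with signal to noise.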 The conditions noted are these: NRG1 binding, 635 nm fluorescence, higher = more signal.
In assay [7] the test system is Neuregulin-1 EGF-like domain. Kind of assay: small molecules binding NRG1 EGF domain – biochemical, small-molecule microarray, 635 nm fluorescence, primary screen (AID 1081).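 Further: binding of the protein to compounds printed on small-molecule microarray slides.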 The conditions noted are these: higher = more signal.
Assay [8] can be described thus: FRG1 expression reporter modulators in myotubes – cell-based, C2C12 myotubes, firefly/Renilla luciferase, luminescence, FRG1 inhibition for FSHD, primary screen (AID 1084). The following applies: FRG1 promoter luciferase, higher = more signal, called active from +8 up or from −8 down.
Assay [9] can be described thus: small molecules captured by biotinylated probe aFST – biochemical, small-molecule microarray, fluorescence 635/667, stem cell growth factor project, primary screen (AID 1086).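 Further: score merges 667 nm fluorescence with signal-to-noise of each printed compound spot.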 The following applies: higher = more signal.
Assay [10] is described as follows: binders of probe aHhip on microarray, primary screen, stem cell growth factor project, biochemical, small-molecule microarray, fluorescence 635/667 (AID 1087).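 Further: score merges spot fluorescence at 667nm with spot signal to noise ratio.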 The conditions noted are these: higher = more signal.
The test system of assay [11] is PRMT1 (protein arginine N-methyltransferase 1). As to the kind of experiment: small molecules binding arginine methyltransferase PRMT1 – biochemical, small-molecule microarray, 635 nm fluorescence, primary screen (AID 1088).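 Further: binding of Prmt1 protein to compounds spotted on small-molecule microarray slides.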 The conditions noted are these: higher = more signal.
Assay [12] in a line: growth effects on S. cerevisiae YJM789 – YJM789 clinical isolate, OD600, 24 h, basal, primary screen (AID 1089).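 Further: growth of clinical yeast isolate S. cerevisiae YJM 789 seeded 1000 cells per well; test concentration not given here.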 The conditions noted are these: higher = more signal, called active from +8 up or from −8 down.
Assay [13] can be described thus: S. pombe growth modifiers, basal conditions – strain 972, OD600, 24 h, no modulator, primary screen (AID 1090).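 Further: basal condition with compound alone and no growth modifier present; test concentration not given here.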 The conditions noted are these: S. pombe 972 growth, higher = more signal, called active from +8 up or from −8 down.
Assay [14] in a line: budding yeast growth modifiers under rapamycin – strain BY4716, OD600, 96 h, primary screen (AID 1091). Further: test concentration not given here. The following applies: S. cerevisiae BY4716 + rapamycin, higher = more signal, called active from +8 up or from −8 down.
The target of assay [15] is Torsin-1A-interacting protein 2 (Homo sapiens) (UniProt Q8NFQ8). Kind of assay: small molecules binding lysate-expressed LULL1 – cell lysate, human LULL1 lysate, 635/667 nm fluorescence, primary screen (AID 1092).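 Further: probe is lysate of COS7 cells overexpressing human LULL1; score merges per-feature 667 nm fluorescence with signal-to-noise.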 The following applies: small-molecule microarray, hLULL1 lysate binding, 635 nm fluorescence; higher = more signal.
A short description of assay [16]: optical density change of DRC41 E. coli – strain DRC41, OD650, 24 h, E. coli filamentation project, primary screen (AID 1093).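 Further: MC1000 strain lacking acrAB efflux and sulA so SOS filamentation is blocked; test concentration not given here.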 The conditions noted are these: E. coli DRC41 growth, higher = more signal, called active from +8 up or from −8 down.
The nature of assay [17]: probe aLefty2 binding to arrayed compounds – biochemical, biotinylated probe, 635/667 nm fluorescence, primary screen (AID 1094).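 Further: score merges spot fluorescence near 667 nm with spot signal-to-noise ratio.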 The conditions noted are these: small-molecule microarray, higher = more signal.
Assay [18] deals with Noggin (protein binding on small-molecule microarray). Kind of assay: small molecules binding Noggin protein – biochemical, 635/667 nm fluorescence, primary screen (AID 1095).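 Further: score merges 667 nm feature fluorescence with signal to noise over triplicate slides.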 The following applies: 635 nm fluorescence, higher = more signal.
The target in assay [19] is Neurogenic locus notch homolog protein 3 (Homo sapiens) (UniProt Q9UM47). Kind of assay: small molecules binding NOTCH3 protein – biochemical, 635/667 nm fluorescence, primary screen (AID 1096). The conditions noted are these: small-molecule microarray, 635 nm fluorescence, higher = more signal.
Assay [20] is described as follows: probe aEGFR binding to arrayed compounds – biochemical, biotinylated probe, 635/667 nm fluorescence, primary screen (AID 1097).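 Further: probe is a biotinylated anti-EGFR antibody binding compounds printed on slides; score combines fluorescence near 667 nm and signal to noise of each spot.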 The following applies: small-molecule microarray, higher = more signal.

Neurogenic locus notch homolog protein 2 (Homo sapiens), sequence (Q04721 whole entry, looked up, canonical isoform): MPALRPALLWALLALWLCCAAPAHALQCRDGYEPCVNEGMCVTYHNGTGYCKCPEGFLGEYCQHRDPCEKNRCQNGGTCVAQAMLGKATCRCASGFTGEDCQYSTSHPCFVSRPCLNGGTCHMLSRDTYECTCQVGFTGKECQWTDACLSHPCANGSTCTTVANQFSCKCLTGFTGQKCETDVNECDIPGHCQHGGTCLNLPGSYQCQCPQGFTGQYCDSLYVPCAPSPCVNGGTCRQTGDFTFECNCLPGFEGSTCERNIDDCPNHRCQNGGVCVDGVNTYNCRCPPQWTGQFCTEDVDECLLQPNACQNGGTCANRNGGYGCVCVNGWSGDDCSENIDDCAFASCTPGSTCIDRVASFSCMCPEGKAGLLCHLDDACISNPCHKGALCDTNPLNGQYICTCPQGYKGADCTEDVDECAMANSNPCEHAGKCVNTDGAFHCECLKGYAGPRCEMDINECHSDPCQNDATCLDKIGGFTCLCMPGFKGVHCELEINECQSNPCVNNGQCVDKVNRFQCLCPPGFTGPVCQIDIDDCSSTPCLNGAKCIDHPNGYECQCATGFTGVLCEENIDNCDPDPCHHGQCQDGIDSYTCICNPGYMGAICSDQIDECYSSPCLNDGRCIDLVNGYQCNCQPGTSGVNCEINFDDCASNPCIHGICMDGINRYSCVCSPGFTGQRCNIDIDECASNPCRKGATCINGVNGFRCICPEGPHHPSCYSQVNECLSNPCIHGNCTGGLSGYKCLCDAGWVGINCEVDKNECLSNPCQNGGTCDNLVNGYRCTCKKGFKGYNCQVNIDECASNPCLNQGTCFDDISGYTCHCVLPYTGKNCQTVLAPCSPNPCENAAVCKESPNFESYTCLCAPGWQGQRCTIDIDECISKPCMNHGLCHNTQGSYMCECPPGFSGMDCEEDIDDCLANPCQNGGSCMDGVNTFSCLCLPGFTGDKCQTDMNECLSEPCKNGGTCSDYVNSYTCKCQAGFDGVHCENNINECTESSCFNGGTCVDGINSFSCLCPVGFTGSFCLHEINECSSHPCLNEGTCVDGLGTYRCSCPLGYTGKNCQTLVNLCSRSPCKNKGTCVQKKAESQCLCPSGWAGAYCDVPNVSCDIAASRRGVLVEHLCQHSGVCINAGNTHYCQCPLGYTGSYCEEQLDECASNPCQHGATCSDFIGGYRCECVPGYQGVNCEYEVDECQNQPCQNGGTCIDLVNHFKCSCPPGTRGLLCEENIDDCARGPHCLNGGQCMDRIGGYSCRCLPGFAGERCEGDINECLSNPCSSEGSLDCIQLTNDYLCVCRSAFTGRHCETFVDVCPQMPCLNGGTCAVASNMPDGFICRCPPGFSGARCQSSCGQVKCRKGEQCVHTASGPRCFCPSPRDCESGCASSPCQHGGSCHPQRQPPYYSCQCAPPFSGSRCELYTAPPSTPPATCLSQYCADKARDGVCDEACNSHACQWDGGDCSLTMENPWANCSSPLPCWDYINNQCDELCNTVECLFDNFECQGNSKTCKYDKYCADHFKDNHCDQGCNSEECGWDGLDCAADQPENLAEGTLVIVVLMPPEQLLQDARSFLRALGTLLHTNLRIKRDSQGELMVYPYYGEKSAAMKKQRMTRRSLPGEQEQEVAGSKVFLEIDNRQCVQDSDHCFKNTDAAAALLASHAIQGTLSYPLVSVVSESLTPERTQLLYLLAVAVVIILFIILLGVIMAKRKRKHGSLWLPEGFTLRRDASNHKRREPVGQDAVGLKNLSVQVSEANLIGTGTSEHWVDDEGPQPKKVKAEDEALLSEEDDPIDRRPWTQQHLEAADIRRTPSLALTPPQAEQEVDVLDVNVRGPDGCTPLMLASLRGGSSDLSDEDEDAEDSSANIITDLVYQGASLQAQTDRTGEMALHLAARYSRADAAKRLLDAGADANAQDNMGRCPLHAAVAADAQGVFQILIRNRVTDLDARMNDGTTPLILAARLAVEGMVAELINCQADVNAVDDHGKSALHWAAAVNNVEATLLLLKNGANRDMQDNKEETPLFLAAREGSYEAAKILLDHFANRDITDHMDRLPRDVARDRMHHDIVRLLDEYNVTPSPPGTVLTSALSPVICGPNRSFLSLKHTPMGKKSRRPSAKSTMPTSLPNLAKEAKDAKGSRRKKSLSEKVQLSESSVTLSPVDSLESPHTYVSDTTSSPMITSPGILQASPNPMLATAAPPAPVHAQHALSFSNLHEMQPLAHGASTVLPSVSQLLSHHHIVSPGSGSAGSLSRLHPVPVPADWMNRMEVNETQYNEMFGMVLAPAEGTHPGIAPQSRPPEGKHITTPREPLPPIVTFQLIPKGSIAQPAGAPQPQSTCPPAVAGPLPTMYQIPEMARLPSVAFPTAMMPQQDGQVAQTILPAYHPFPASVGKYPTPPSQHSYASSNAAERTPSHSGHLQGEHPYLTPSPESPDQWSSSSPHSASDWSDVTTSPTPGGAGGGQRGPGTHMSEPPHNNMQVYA
Torsin-1A-interacting protein 2 (Homo sapiens), sequence (Q8NFQ8 whole entry, looked up): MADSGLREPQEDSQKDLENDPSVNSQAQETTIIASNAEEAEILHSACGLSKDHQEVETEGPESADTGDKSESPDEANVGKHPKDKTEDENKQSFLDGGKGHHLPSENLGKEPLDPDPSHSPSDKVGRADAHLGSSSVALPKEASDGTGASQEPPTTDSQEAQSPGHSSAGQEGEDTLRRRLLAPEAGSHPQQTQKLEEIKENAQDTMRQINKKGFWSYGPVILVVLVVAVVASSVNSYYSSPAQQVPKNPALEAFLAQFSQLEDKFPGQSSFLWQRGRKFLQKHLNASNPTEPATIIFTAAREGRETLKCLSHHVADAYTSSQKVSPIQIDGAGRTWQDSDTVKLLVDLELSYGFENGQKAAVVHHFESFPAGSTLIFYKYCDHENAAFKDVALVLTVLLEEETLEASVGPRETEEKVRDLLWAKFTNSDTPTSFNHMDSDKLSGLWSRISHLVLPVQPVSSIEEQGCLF
Pro-neuregulin-1, membrane-bound isoform (Homo sapiens), sequence (Q02297 whole entry, looked up, the tested form may be a part, canonical isoform): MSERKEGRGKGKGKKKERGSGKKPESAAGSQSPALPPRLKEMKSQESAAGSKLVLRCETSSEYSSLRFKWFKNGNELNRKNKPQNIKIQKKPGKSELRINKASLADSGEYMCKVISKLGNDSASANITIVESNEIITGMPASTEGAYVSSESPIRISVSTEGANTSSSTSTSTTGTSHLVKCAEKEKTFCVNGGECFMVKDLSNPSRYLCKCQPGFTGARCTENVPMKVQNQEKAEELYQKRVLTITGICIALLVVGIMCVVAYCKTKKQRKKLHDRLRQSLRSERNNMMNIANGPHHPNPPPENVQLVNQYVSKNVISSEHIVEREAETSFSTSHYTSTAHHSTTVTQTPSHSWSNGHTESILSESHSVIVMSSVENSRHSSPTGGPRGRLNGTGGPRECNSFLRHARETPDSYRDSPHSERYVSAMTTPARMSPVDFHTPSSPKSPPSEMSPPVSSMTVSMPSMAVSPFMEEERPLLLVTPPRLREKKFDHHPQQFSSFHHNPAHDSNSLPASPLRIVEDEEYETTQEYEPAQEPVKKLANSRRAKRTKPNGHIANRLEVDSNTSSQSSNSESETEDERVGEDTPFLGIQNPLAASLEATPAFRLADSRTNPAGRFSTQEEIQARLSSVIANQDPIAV

As to `O=C1OCCC=C1C(O)CCc1ccccc1` (stereo not given), the composite z-score was -0.209 in assay [1]; 0.652 in [2]; -0.0885 in [3]; 0.37 in assay [4]; 0.327 in assay [5]; -0.192 in assay [6]. In addition, the composite z-score is 0.375 in assay [7]; 0.285 in assay [9]; -0.0645 in assay [10]; -1.06 in assay [11]; -0.119 in assay [15]; -0.0324 in assay [17]. For the same compound, the figures for the composite z-score in [18], in [19] and in assay [20] were 0.433, 0.67 and 0.0009, respectively. Also, the z-score is 0.667 (inactive) in assay [8]; -0.857 (inactive) in assay [12]; -0.113 (inactive) in assay [13]; -0.665 (inactive) in assay [14]; 0.353 (inactive) in assay [16].
For `COC(=O)[C@H](C)NC(=O)CCC1CC(OC(=O)NCc2ccc3c(c2)OCO3)CC2(CCCC(COC(=O)NCc3cccc(C(F)(F)F)c3)O2)O1` (stereo not given in full), the composite z-score was -0.0199 in assay [1]; 0.325 in [2]; -0.1 in assay [3]; 0.688 in assay [4]; 0.679 in assay [5]; 0.151 in [6]. Also, the composite z-score is 0.795 in [7]; 0.307 in assay [9]; 1.19 in [10]; 1.42 in assay [11]; 1.65 in [15]; -0.0096 in assay [17]. The composite z-score was 0.186 in assay [18], 0.524 in assay [19] and -0.0644 in assay [20]. The z-score in assay [8] was -0.15 (inactive); in assay [12] it was -1.04 (inactive); in assay [13], 0.0536 (inactive); in [14], 0.253 (inactive); in assay [16] it was -0.15 (inactive).
`CC(=O)O[C@H]1C2=CO[C@H](C)[C@H]3[C@H]4C5=C([C@H](O)[C@H]6O[C@H]6C5=O)[C@H](OC4C)[C@@]23C(=O)[C@@H]2O[C@@H]21` (stereo not given in full): the composite z-score was -0.186 in [1]; 0.0382 in [2]; -0.0724 in [3]; 0.705 in assay [4]; 0.673 in assay [5]; 0.435 in assay [6]. For the same compound, the composite z-score in [7] is 1.01; in [9], 0.163; in assay [10], 0.154; in [11], 0.593; in [15], 0.946; in assay [17], -0.299. Also, the composite z-score in assay [18] was 0.433; in [19] it was 0.392; in [20], -0.0047. Besides, the z-score is -3.35 (inactive) in assay [8]; 0.116 (inactive) in assay [12]; 0.197 (inactive) in assay [13]; 0.0253 (inactive) in assay [14]; -0.681 (inactive) in assay [16].
For the compound `CC(C)=CCCC(C)=CCON=C1C[C@@H](O)[C@@H](O)[C@@H]2[C@@H]3C(=O)N(C[C@@H]4CCCO4)C(=O)[C@@H]3CC[C@H]12`, the composite z-score in [1] was -0.532; in [2] it was 1.78; in assay [3] it was -0.142; in [4] it was 0.508; in [5] it was 0.583; in assay [6], 0.447. Also, the composite z-score in assay [7] was 1.05; in assay [9], 0.417; in [10] it was -0.0645; in assay [11] it was 1.56; in assay [15] it was 1.39; in assay [17] it was -0.111. Further, the composite z-score turned out to be 0.987 in assay [18], 1.08 in assay [19] and 0.122 in assay [20]. The z-score in [8] was -0.0588 (inactive); in assay [12] it was 0.46 (inactive); in assay [13], 0.948 (inactive); in assay [14], 0.036 (inactive); in [16], 0.362 (inactive).
In the case of `C=CC1=C[C@H](O)[C@@H]2O[C@@H]2C12OCCCO2`, the composite z-score in assay [1] was -0.0605; in assay [2] it was 0.2; in [3], -0.204; in assay [4], 0.206; in [5], 0.0754; in [6], 0.122. Besides, the composite z-score in assay [7] is 0.35; in assay [9], -0.136; in assay [10], 0.0274; in assay [11] it was -0.12; in [15], -0.119; in assay [17], -0.244. For the same compound, the results for the composite z-score in assay [18], in assay [19] and in assay [20] were 0.412, -0.239 and 0.009, respectively. Further, the z-score in assay [8] is 0.293 (inactive); in assay [12] it was -0.532 (inactive); in assay [13], 0.199 (inactive); in [14] it was -0.138 (inactive); in assay [16] it was -0.0339 (inactive).

(Values after PubChem BioAssay.)
